# MOR-DOR inv ag: inverse agonist of human OPRM1-OPRD1 heterodimerization | P35372+P41143 | cell-based MOR-DOR heterodimer luminescence, inverse agonism | inhibition, % at 9.3 µM | 340,000 compounds, 0.21% hits; in the data active means inhibition above about 22%, passing the limit was not always enough;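 further: 0% = cells with DMSO and 100% = wells without cells with DMSO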
# MOR-DOR ag-1: OPRM1-OPRD1 heterodimerization agonism. P35372+P41143. cells, luminescence. activation, % at 9.3 µM. 340,000 compounds, 0.3% hits;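 further: 0% = vehicle-treated cells and 100% = reference agonist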
# HTR5A inv ag: HTR5A inverse agonism, opioid heterodimer counter-screen | HTR5A cell line, luminescence | 340,000 compounds, 0.083% hits | inhibition, % at 9.3 µM | P47898 | AID 504634; in the data active means inhibition mostly above about 23%, no sharp cut-off; inactive means mostly below about 18%;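 further: 0% = cells with DMSO and 100% = no-cell wells with DMSO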
# HTR5A ag: counter-screen for OPRM1-OPRD1 agonists: human HTR5A agonism; P47898; HTR5A agonist assay, luminescence, cell-based; activation, % at 9.3 µM; 340,000 compounds, 0.61% hits; in the data active means activation mostly above about 9.5%, no sharp cut-off; inactive means mostly below about 7.6%;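 further: 0% = cells with vehicle only and 100% = reference agonist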
# MOR-DOR ag-2: counter-screen for HTR5A agonists: OPRM1-OPRD1 heterodimerization agonism; AID 504913; U2OS counter-screen cells, complementation luminescence, 3 h; shares compounds with HTR5A ag; activation, % at 9.3 µM; 800 compounds, 13% hits
# HTR5A ag confirm: HTR5A (human) agonism, confirmation. shares compounds with HTR5A ag. HTR5A agonist cell assay, luminescence. activation, % at 9.3 µM. 800 compounds, 17% hits. AID 504915; in the data active means activation above about 17%;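 further: 0% = cells with vehicle only and 100% = full reference agonist response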
# Numbers without * were called inactive; / = not tested or not shown. Sampled rows, rich in hits. Any-hit rate of the full collection: about 1.1%. Unless noted, no stated cut-off is given here; in the data, active means activation above about 18%; inactive means the rest.
SMILES,MOR-DOR inv ag,MOR-DOR ag-1,HTR5A inv ag,HTR5A ag,MOR-DOR ag-2,HTR5A ag confirm
Cc1ccccc1/C=N/Nc1ncnc2nc[nH]c12,12.6,-2.5,7.8,14.4*,27.8*,2.6
Cc1ccc(S(=O)(=O)N2CCOC2CNC(=O)C(=O)NCCc2c[nH]c3ccccc23)cc1 (stereo not drawn),-1.0,0.1,-117.9,53.7*,0.2,-1.6
Cc1ccc(-c2csc3ncnc(-n4nnc5ccccc54)c23)cc1C,-7.5,1.2,8.6,-3.2,/,/
COc1cccc(-c2csc(N3CCN(C(=S)Nc4ccccc4)CC3)n2)c1,-18.3,3.1,-51.6,22.2*,-1.9,-6.8
CCN(CC)c1ccc(C(=O)OCC(=O)Nc2ccc3[nH]c(=O)[nH]c3c2)cc1,-15.3,2.1,1.8,6.2,/,/
CC(C)(C)c1ccc(OCC(=O)N2CCN(c3ccccn3)CC2)cc1,0.5,-0.1,-37.0,15.1*,17.6,17.4*
Cc1cccc(OCCN2C(=O)c3ccccc3C2=O)c1,-16.0,2.9,-21.6,2.0,/,/
O=C(Nc1ccccc1)c1ncoc1-c1ccc(Cl)cc1,-13.6,2.7,-50.2,19.3*,2.1,1.6
CNC(=O)C(=O)NCC1OCCCN1S(=O)(=O)c1cccs1 (stereo not drawn),5.4,-1.1,1.0,3.7,/,/
COCCn1c(SCC(=O)Nc2cc(C)on2)nc2ccccc2c1=O,18.4,-4.7,-10.3,4.1,/,/
COc1ccccc1OCC(=O)Nc1ccc(NC(=O)COc2ccccc2OC)cc1,4.1,-0.8,-58.3,24.3*,-0.1,-0.9
CCn1c(SCC(=O)NC(C)c2ccccc2)nc2ccccc21 (stereo not drawn),20.7,-3.9,-17.6,5.4,/,/
CCCCN(C(=O)c1ccncc1)c1c(N)n(CCC)c(=O)[nH]c1=O,3.6,-0.7,-31.2,8.0,/,/
CN(C)c1ccc(CN(C(=O)COc2ccccc2)C2CCS(=O)(=O)C2)cc1 (stereo not drawn),3.4,-0.7,-39.2,16.5*,3.2,3.0
C=CCn1c(SCC(=O)c2ccc(OC)cc2)nnc1-c1cc2cccc(OC)c2o1,-24.1,5.8,-44.8,15.3*,3.6,11.6
COc1ccc(C2=NN(C(=O)CSc3ncccn3)C(c3ccc(C)cc3)C2)cc1 (stereo not drawn),-8.7,1.7,-10.0,8.2,/,/
O=S1(=O)CCN2N=C(C34CC5CC(CC(C5)C3)C4)SC2=N1,-2.5,0.5,6.4,17.9*,1.0,-1.6
Cn1cc(S(=O)(=O)NC[C@H]2O[C@@H](n3cnc4c(N)ncnc43)[C@H](O)[C@@H]2O)cn1,11.7,-2.3,4.0,-1.1,/,/
CCOC(=O)CCSc1nc(-c2ccc3c(c2)OCO3)cc(C(F)(F)F)c1C#N,-10.5,1.8,-41.8,18.0*,1.4,4.8
C(=N\Nc1nc2ccccc2[nH]1)/c1ccccn1,5.8,-1.2,-10.1,-0.8,/,/
O=C(C1CCN(S(=O)(=O)c2ccc3c(c2)OCCO3)CC1)N1CCc2ccccc21,0.6,-0.1,-85.5,33.1*,0.8,23.3*
CC(NC(=O)[C@H](C)NC(=O)[C@@H]1CSC2c3ccccc3C(=O)N21)c1ccccc1 (stereo partly drawn),17.1,-3.4,1.9,4.9,/,/
O=C(CCC(=O)c1cccs1)OCC(=O)c1ccc(F)cc1,13.9,-2.7,15.1,-3.9,/,/
CC(C)[C@H](NS(=O)(=O)c1ccccc1)C(=O)OCC(=O)Nc1cccc(S(N)(=O)=O)c1,2.4,-0.6,10.5,-4.1,/,/
Cc1nc2c(sc3nc(N4CCOCC4)c4c(c32)CC(C)(C)OC4)c(-c2ccc(Cl)cc2)c1C(=O)O,-7.0,1.4,-3.0,5.0,/,/
SMILES,MOR-DOR inv ag,MOR-DOR ag-1,HTR5A inv ag,HTR5A ag,MOR-DOR ag-2,HTR5A ag confirm
COc1ccc2[nH]c3c(c2c1)CCNC3C1CC=C(C)CC1 (stereo not drawn),-6.6,1.3,-51.4,33.6*,5.0,51.3*
CC(=O)C[C@@H](O)CC(=O)[C@@H]1OC(=O)[C@H](C)CCCCc2ccccc21,18.7,-4.0,-28.9,7.7,/,/
O=C(NCCc1c[nH]c2ccccc12)c1cc([N+](=O)[O-])cc([N+](=O)[O-])c1,-12.9,2.2,-252.3,65.0*,6.0,69.0*
CC1CC(C)CN(C(=O)CN2C(=O)NC3(CCCCCC3)C2=O)C1 (stereo not drawn),8.5,-1.7,-4.5,1.1,/,/
COc1ccccc1NCC(=O)c1ccc(Cl)cc1,16.9,-3.0,0.8,-0.2,/,/
O=C(NCCc1c[nH]c2ccccc12)C(=O)NCC1OCCN1S(=O)(=O)c1cc(F)ccc1F (stereo not drawn),-4.1,0.8,-6.5,34.3*,0.6,44.7*
CCC(C)(C)c1ccc(OCCCC[n+]2cccc(C)c2C)c(C(C)(C)CC)c1,-56.0,10.9,-43.9,21.0*,-2.2,-2.2
COc1ccc(N(CC(=O)N2CCN(Cc3ccccc3)CC2)S(C)(=O)=O)cc1OC,16.3,-3.4,-21.9,5.9,/,/
